This is an account of results in PubChem BioAssay (EPA / NIEHS).

Activity calls are given as the source filed them. The calls were made as follows: active = hit-call score of the fitted dose curve at least 0.9, where 1 is the maximum; inactive = score below 0.9.

Read-out in experiment [1]: Tissue Factor, F3 (gene 2152)
Briefly: BSK_CASM3C_TissueFactor: BioMAP Diversity Plus: CASM3C Assay for Tissue Factor Biomarker Activity (AID 2283052).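 Also: cell surface tissue factor protein level read by ELISA.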 The note with it: primary human coronary artery smooth muscle cells; actives raise or lower the signal.

Read-out in experiment [2]: Interferon-gamma inducible Protein 10 (IP10), CXCL10 (gene 3627)
Nature of the experiment: BSK_hDFCGF_IP10: BioMAP Diversity Plus: hDFCGF Assay for Interferon-gamma inducible Protein 10 (IP10) Biomarker Activity (AID 2283053). Particulars: primary human foreskin fibroblasts; actives raise or lower the signal. Summed up:
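Primary foreskin fibroblasts, human; 24 h compound exposure; IP-10 by ELISA; bidirectional fit vs DMSO.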

Read-out in experiment [3]: Urokinase-type plasminogen activator receptor (uPAR), PLAUR (gene 5329)
Briefly: BSK_CASM3C_uPAR: BioMAP Diversity Plus: CASM3C Assay for Urokinase-type plasminogen activator receptor (uPAR) Biomarker Activity (AID 2283054).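 Also: cell-surface uPAR protein level quantified by ELISA.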 Particulars: primary human coronary artery smooth muscle cells; actives raise or lower the signal.

Read-out in experiment [4]: Vascular cell adhesion molecule 1 (VCAM1), VCAM1 (gene 7412)
Nature of the experiment: BSK_CASM3C_VCAM1: BioMAP Diversity Plus: CASM3C Assay for Vascular cell adhesion molecule 1 (VCAM1) Biomarker Activity (AID 2283055).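 Also: VCAM-1 protein level quantified by ELISA on the cells.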 The note with it: primary human coronary artery smooth muscle cells; actives raise or lower the signal.

Read-out in experiment [5]: Collagen III, COL3A1 (gene 1281)
Briefly: BSK_hDFCGF_CollagenIII: BioMAP Diversity Plus: hDFCGF Assay for Collagen III Biomarker Activity (AID 2283056). Particulars: primary human foreskin fibroblasts; actives raise or lower the signal. Summed up:
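ELISA read-out of collagen III from human skin fibroblast cultures sampled 24 h post-dosing. Values were derived by bidirectional fitting relative to the DMSO vehicle control.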

Read-out in experiment [6]: Epidermal growth factor receptor (EGFR), EGFR (gene 1956)
Briefly: BSK_hDFCGF_EGFR: BioMAP Diversity Plus: hDFCGF Assay for Epidermal growth factor receptor (EGFR) Biomarker Activity (AID 2283057). Particulars: primary human foreskin fibroblasts; actives raise or lower the signal. Summed up: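 hDFCGF system, primary human foreskin fibroblasts; compound 24 h; EGFR measured by ELISA; DMSO = negative control/baseline; bidirectional fitting.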

Read-out in experiment [7]: Interleukin-8 (IL8), CXCL8 (gene 3576)
Briefly: BSK_hDFCGF_IL8: BioMAP Diversity Plus: hDFCGF Assay for Interleukin-8 (IL8) Biomarker Activity (AID 2283058). The note with it: primary human foreskin fibroblasts; actives raise or lower the signal. Summed up: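 Cells used are human skin primary fibroblasts. Chemical is added, cultures run 24 h, then IL-8 is quantified by ELISA, and gain or loss versus DMSO control is fitted in both directions.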

Read-out in experiment [8]: Macrophage colony-stimulating factor (MCSF), CSF1 (gene 1435)
Briefly: BSK_hDFCGF_MCSF: BioMAP Diversity Plus: hDFCGF Assay for Macrophage colony-stimulating factor (MCSF) Biomarker Activity (AID 2283060). Particulars: primary human foreskin fibroblasts; actives raise or lower the signal. The gist of the method: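 Primary human foreskin fibroblasts dosed with chemical; 24 h later, M-CSF quantified by ELISA; curves fitted in both directions vs DMSO negative control.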

The nature of experiment [9]: BSK_hDFCGF_SRB: Viability Assessment in the BioMAP Diversity Plus: hDFCGF Assay (AID 2283061).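 Also: cells exposed to compound for 24 h before the read.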 Particulars: primary human foreskin fibroblasts. The gist of the method: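 Readout is SRB absorbance at 560 nm, reflecting total protein in parallel cultures of human foreskin fibroblasts harvested 24 h after chemical dosing. Activity was fitted bidirectionally relative to DMSO.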

Read-out in experiment [10]: TIMP metallopeptidase inhibitor 1 (TIMP1), TIMP1 (gene 7076)
Nature of the experiment: BSK_hDFCGF_TIMP1: BioMAP Diversity Plus: hDFCGF Assay for TIMP metallopeptidase inhibitor 1 (TIMP1) Biomarker Activity (AID 2283062). Particulars: primary human foreskin fibroblasts; actives raise or lower the signal. Summed up: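 Human skin fibroblasts (primary), hDFCGF system; compound exposure 24 h; TIMP-1 by ELISA; bidirectional fit vs DMSO negative control; overt cytotoxicity by SRB in parallel wells.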

Read-out in experiment [11]: Monokine induced gamma interferon (MIG), CXCL9 (gene 4283)
Briefly: BSK_hDFCGF_MIG: BioMAP Diversity Plus: hDFCGF Assay for Monokine induced gamma interferon (MIG) Biomarker Activity (AID 2283063). Particulars: primary human foreskin fibroblasts; actives raise or lower the signal. The gist of the method: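 Chemicals were added to primary human foreskin fibroblast cultures, which were sampled 24 h later. MIG levels were then quantified by ELISA and responses fitted in both directions relative to DMSO.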

Read-out in experiment [12]: Matrix Metallopeptidase 1 (MMP1), MMP1 (gene 4312)
Briefly: BSK_hDFCGF_MMP1: BioMAP Diversity Plus: hDFCGF Assay for Matrix Metallopeptidase 1 (MMP1) Biomarker Activity (AID 2283064). The note with it: primary human foreskin fibroblasts; actives raise or lower the signal. Summed up:
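Primary human foreskin fibroblasts in the hDFCGF system were dosed with test chemical, and MMP1 was measured by ELISA 24 h later. Values come from bidirectional curve fitting against the DMSO baseline.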

Read-out in experiment [13]: Plasminogen activator inhibitor-1 (PAI1), SERPINE1 (gene 5054)
Nature of the experiment: BSK_hDFCGF_PAI1: BioMAP Diversity Plus: hDFCGF Assay for Plasminogen activator inhibitor-1 (PAI1) Biomarker Activity (AID 2283066). Particulars: primary human foreskin fibroblasts; actives raise or lower the signal. Summed up:
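Primary dermal fibroblasts (human foreskin), hDFCGF system; compound 24 h; PAI-1 by ELISA; bidirectional fit vs DMSO control.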

Read-out in experiment [14]: Intercellular Adhesion Molecule 1 (ICAM1), ICAM1 (gene 3383)
Briefly: BSK_KF3CT_ICAM1: BioMAP Diversity Plus: KF3CT Assay for Intercellular Adhesion Molecule 1 (ICAM1) Biomarker Activity (AID 2283067). The note with it: primary human keratinocytes with fibroblasts; actives raise or lower the signal. The gist of the method:
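ICAM-1 levels are measured by ELISA 24 h after dosing a primary human co-culture of keratinocytes and foreskin fibroblasts. Activity in either direction is fitted relative to DMSO vehicle.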

Experiment [15] can be described thus: BSK_KF3CT_SRB: Viability Assessment in the BioMAP Diversity Plus: KF3CT Assay (AID 2283069).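 Also: total protein by sulforhodamine B staining as a cytotoxicity measure; read 24 h after compound addition; fitted for both signal gain and loss against DMSO baseline.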 The note with it: primary human keratinocytes with fibroblasts. Summed up:
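Human primary keratinocyte plus foreskin fibroblast co-culture exposed to chemicals for 24 h. Total protein measured by 0.1% sulforhodamine B staining after 10% TCA fixation, read at 560 nm; bidirectional fitting versus DMSO baseline.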

Read-out in experiment [16]: TIMP metallopeptidase inhibitor 2 (TIMP2), TIMP2 (gene 7077)
Nature of the experiment: BSK_KF3CT_TIMP2: BioMAP Diversity Plus: KF3CT Assay for TIMP metallopeptidase inhibitor 2 (TIMP2) Biomarker Activity (AID 2283071). Particulars: primary human keratinocytes with fibroblasts; actives raise or lower the signal. Summed up: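 Cells: human keratinocytes co-cultured with foreskin fibroblasts. Treat with chemical, 24 h. Measure TIMP-2 by ELISA; fit curves bidirectionally vs DMSO baseline.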

On to `CC(=O)CCC=C(C)CCC=C(C)C`, for which the result in [1], in experiment [2], in [3], in [5], in experiment [6] and in experiment [7] was inactive. Besides, the result in [8], in experiment [9], in experiment [10], in experiment [11], in experiment [12] and in [13] was inactive. For the same compound, the outcome in experiment [14], in experiment [15] and in [16] was inactive. Further, the AC50 (as a rule, the concentration giving half of the maximal activity seen) in experiment [4] is 25.4 µM (active).
In the case of `CC(=O)OC(C)(C)C1CC=C(C)CC1` (stereo unspecified), the result in experiment [1], in [2], in experiment [5], in experiment [6], in [7] and in experiment [8] was inactive. In addition, the outcome in experiment [10], in [11], in experiment [12], in [14] and in [15] was inactive. In addition, the AC50 in experiment [3] is 31.7 µM (active); in experiment [4], 34.8 µM (active); in [9], 36.7 µM (active); in experiment [13] it was 23.6 µM (active); in experiment [16], 33.8 µM (active).
With `CC(C)CCCC(C)(C)O`, the outcome in experiment [1], in [2], in experiment [3], in experiment [4], in [5] and in [6] was inactive. The outcome in experiment [7], in [8], in [9], in [10], in experiment [11] and in experiment [12] was inactive. Further, the result in [13], in [14], in [15] and in [16] was inactive.
For `CC(=O)c1ccc(C)cc1`, the outcome in experiment [1], in [2], in [3], in [4], in [5] and in experiment [6] was inactive. In addition, the result in experiment [7], in [8], in experiment [9], in experiment [10], in experiment [11] and in experiment [12] was inactive. In addition, the outcome in experiment [13], in experiment [14], in experiment [15] and in [16] was inactive.
Take `C#C[C@]1(O)CC[C@H]2[C@@H]3CCc4cc(O)ccc4[C@H]3CC[C@@]21C`: the result in experiment [1], in experiment [2], in [3], in [4], in experiment [5] and in experiment [6] was inactive. Further, the result in experiment [7], in [8], in experiment [9], in [10], in [11] and in experiment [12] was inactive. In addition, the result in experiment [13], in experiment [14], in experiment [15] and in experiment [16] was inactive.
For `CCCCCCCCCCCCS`, the outcome in [1], in [6] and in [14] was inactive. The AC50 is 11.3 µM (active) in [2]; 30.3 µM (active) in experiment [3]; 6.76 µM (active) in experiment [4]; 7.78 µM (active) in experiment [5]; 20 µM (active) in experiment [7]; 9.73 µM (active) in experiment [8]. Moreover, the AC50 in experiment [9] was 11.7 µM (active); in experiment [10], 8.95 µM (active); in [11], 17 µM (active); in [12], 10.2 µM (active); in experiment [13], 10.8 µM (active); in experiment [15], 32.9 µM (active). In addition, the AC50 in experiment [16] was 20 µM (active).
In the case of `C=C1CC/C=C(\C)CC[C@@H]2[C@@H]1CC2(C)C`, the outcome in experiment [1], in [3] and in [6] was inactive. Moreover, the AC50 is 30.1 µM (active) in experiment [2]; 29 µM (active) in experiment [4]; 13.5 µM (active) in [5]; 33.9 µM (active) in experiment [7]; 24.5 µM (active) in experiment [8]; 27.7 µM (active) in experiment [9]. Further, the AC50 is 27.5 µM (active) in experiment [10]; 33.9 µM (active) in experiment [11]; 29.7 µM (active) in experiment [12]; 31.2 µM (active) in experiment [13]; 30.3 µM (active) in experiment [14]; 28.1 µM (active) in experiment [15]. Further, in [16], the AC50 was 10.8 µM (active).
For the compound `CC(=O)OCC=C(C)CCC=C(C)CCC=C(C)C`, the AC50 in [1] was 2.51 µM (active); in [5], 4.49 µM (active); in experiment [8] it was 25.9 µM (active); in [10] it was 26.3 µM (active); in experiment [13], 25.8 µM (active). Further, the result in [2], in experiment [3], in experiment [4], in experiment [6], in experiment [7] and in [9] was inactive. The outcome in experiment [11], in [12], in [14], in [15] and in experiment [16] was inactive.
For the compound `c1ccc2c(c1)-c1ccc3ccc4cccc5cc-2c1c3c45`, the result in experiment [1], in experiment [2], in [3], in [4], in experiment [5] and in experiment [6] was inactive. Also, the result in experiment [7], in experiment [9], in experiment [10], in experiment [11], in [12] and in [13] was inactive. Moreover, the outcome in experiment [14] and in experiment [15] was inactive. Further, the AC50 in [8] is 0.0865 µM (active); in [16], 0.825 µM (active).
`CCOC(=O)CCCCCCCCC(=O)OCC`: the outcome in experiment [1], in [2], in experiment [3], in experiment [4], in [5] and in experiment [6] was inactive. The outcome in [7], in experiment [8], in [9], in [10], in experiment [11] and in [12] was inactive. In addition, the outcome in [13], in [14], in [15] and in experiment [16] was inactive.
With `CC=CC(=O)C1=C(C)C=CCC1(C)C`, the outcome in experiment [1], in experiment [2], in [3], in experiment [4], in experiment [5] and in experiment [6] was inactive. The result in experiment [7], in experiment [8], in [9], in [10], in [11] and in experiment [12] was inactive. Moreover, the outcome in experiment [14], in experiment [15] and in experiment [16] was inactive. Further, the AC50 in [13] was 0.016 µM (active).
